KB-3-1 cytotox: qHTS assay for MDR1-selective chemotherapeutics: Primary screen using the parental adenocarcinoma cell KB-3-1. 400,000 tested, 1.4% active. KB-3-1 viability, CellTiter-Glo ATP luminescence, 72 h. Potency, µM (titrated, usually from 46.1 µM), actives largely listed as cytotoxic; also: % is scaled to controls: 0 for no effect and ±100 for the full control effect; nearly all actives have a fitted effect of over 60% in size
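Viability of parental KB-3-1 cells, measured by CellTiter-Glo luminescence, followed a 72 h incubation at 37 °C with pinned compounds in phenol-red-free DMEM containing 10% FBS.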
KB-V1 MDR tox: qHTS assay for MDR1-selective chemotherapeutics: Primary screen using the drug-selected MDR subline cells KB-V1; Potency, µM (highest dose often 46.1 µM), most hits filed as cytotoxic; KB-V1 MDR cells viability, CellTiter-Glo, 72 h; AID 1347076, 2019; 400,000 tested, 3.4% active; also: % is scaled to controls: 0 for no effect and ±100 for the full control effect; nearly all actives have a fitted effect of over 60% in size
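KB-V1 MDR subline cells in DMEM (phenol-red free, 10% FBS) exposed to compounds in qHTS concentration series for 72 h at 37 degrees C. Viability read by CellTiter-Glo luminescence; concentration-effect curves fitted after normalization and correction.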
ELG1 DNA repair: qHTS screen for small molecules that inhibit ELG1-dependent DNA repair in human embryonic kidney (HEK293T) cells expressing luciferase-tagged ELG1. HEK293T ELG1-luciferase reporter, luminescence, 16 h; DNA damage induced by 5-fluorouridine. Potency, µM (series often up to 46.1 µM), without a hit: top-dose activity change, negative = inhibition, usual class: inhibitors. 330,000 tested, 2.3% active. AID 504467, 2011; also: % is scaled to controls: 0 for no effect and ±100 for the full control effect; nearly all actives have a fitted effect of over 55% in size
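5-Fluorouridine DNA damage + compound/DMSO, 2,000 cells/well, 16 h, 37 °C/5% CO2. ONE-Glo, 30 min RT, luminescence. Readout = decrease in reporter signal.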
SW480 rerep: A quantitative high throughput screen for small molecules that induce DNA re-replication in SW480 colon adenocarcinoma cells; SW480 DNA re-replication, Hoechst DNA content imaging, 48 h; Potency, µM (highest dose often 46.1 µM), inactives show at the top dose re-replication activation, hits mostly activators; 340,000 tested, 1.8% active; also: % of control where 0% means no effect; nearly all actives have a fitted effect of over 55% in size
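Image-based DNA-content assay: after two days of treatment, nuclei were labelled with the DNA dye Hoechst and imaged, and hits were compounds raising the count of nuclei showing high fluorescence intensity.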
MCF10A rerep: A quantitative high throughput screen for small molecules that induce DNA re-replication in MCF 10a normal breast cells; MCF 10A DNA re-replication, Hoechst nuclear intensity, 48 h; Potency, µM (series often up to 46.1 µM), without a hit: top-dose activity, positive = re-replication, hits mostly activators; 350,000 tested, 2.9% active; also: % of control where 0% means no effect; nearly all actives have a fitted effect of over 50% in size
* hit, by the source's call; i = inactive; ? = inconclusive; . = not tested or not shown; [ ] = another dose, or the depositor's remark. Compounds with a hit are over-represented: about 8.1% of the library has one in this group of screens. Calls follow the shape of the dose curve; as a rule, active = well fitted curve in the direction sought with a large enough effect; inconclusive = small, poorly fitted or top-dose-only effect, or another doubt; inactive = no such curve, though single readings can be large; an effect the other way counts as inactive or inconclusive. Potency is read from the fitted curve at half-maximal effect.

SMILES	KB-3-1 cytotox	KB-V1 MDR tox	ELG1 DNA repair	SW480 rerep	MCF10A rerep
COc1ccc(OC)c(NS(=O)(=O)c2ccc(N3CCCC3=O)cc2)c1	0.82µM*	2.1µM*	?	0.82µM*	?
Cc1ccccc1C(=O)Nc1ccc(OCc2cc(=O)n3cccc(C)c3n2)cc1	i	i	.	.	.
O=C(CSc1ccccc1)Nc1ccc(Cl)c(S(=O)(=O)N2CCOCC2)c1	i	?	13µM*	-11%	-2%
Cc1nn(C)c(Oc2ccccc2)c1CCNS(=O)(=O)c1ccc(Cl)cc1	?	18µM*	?	1%	10%
COc1nc(OC)nc(N2CCCCCC2)n1	i	i	3%	-2%	21µM*
COc1ccc(C(=O)NCc2nnc(SCC(=O)N3CCc4ccccc43)n2C2CCCCC2)cc1	i	?	-1%	1%	-8%
O=C(N/N=C/c1ccc(-c2cccc([N+](=O)[O-])c2)o1)c1ccccc1O	i	i	?	?	?
CCOC(=O)c1c(-c2ccccc2Cl)cn2ccccc12	i	i	13%	3%	1%
COc1ccccc1N1CCN(C(c2ccc(Cl)cc2)c2nnnn2C(C)(C)C)CC1 (stereo not given)	?	18µM*	?	16%	-13%
Cc1ccccc1CN1CCN(C(C)C(=O)NCc2ccccc2)CC1 (stereo not given)	i	i	-13%	-5%	1%
O=C(CCCC(=O)N/N=C\c1ccccn1)N/N=C\c1ccccn1	i	i	3%	-3%	9%
Cc1ccc(Cc2c(-c3ccc(Cl)cc3)nc3c(Cl)cc(C(F)(F)F)cn23)cc1	i	i	.	.	.
CCOc1ccccc1NC(=O)c1ccc(F)c(S(=O)(=O)N2CCC3(CC2)OCCO3)c1	i	i	21µM*	-1%	-4%
Cc1ccc(-n2[nH]c(C)c(/C=N/c3ccccn3)c2=O)cc1	?	i	3%	-2%	-8%
CCn1c2ccccc2c2cc(CN3CCN(S(C)(=O)=O)CC3)ccc21	i	3.3µM*	?	12%	22%
COc1cc2cc(CN(CCc3ccccc3C)C(=S)NCCCN(C)C)c(=O)[nH]c2cc1OC	?	i	-23%	?	20%
CCCCCNC(=O)C(c1ccc(OC)cc1)n1c(=O)c(-c2cc3ccccc3[nH]2)nc2ccccc21 (stereo not given)	i	i	.	.	.
COc1ccc(C=O)c(OCc2cn(CC(=O)c3ccc(O)cc3)nn2)c1	i	i	.	-2%	?
CCOC(=O)C[C@H]1c2ccc(C(F)(F)F)cc2S(=O)(=O)N1Cc1ccccc1	i	?	.	-1%	7%
C=CCn1c(CCNC(=O)c2cccs2)nnc1SCC(=O)c1ccc(Cl)cc1	i	i	9%	?	26µM*
Cc1cc(N2CCCC(C(=O)Nc3ccc4c(c3)CCC4)C2)n2ncnc2n1 (stereo not given)	?	4.6µM*	?	2%	4%
Cc1ccc(OCC(O)Cn2c(=N)n(Cc3ccccc3)c3ccccc32)cc1 (stereo not given)	i	16µM*	?	?	?
Cc1ccc(Cn2c(=N)c(C(=O)NC3CCCC3)cc3c(=O)n4ccccc4nc32)cc1	i	i	-10%	1.6µM*	?
CN(C)CCCNC(=O)C(=O)Nc1ccc2c(c1)N(S(=O)(=O)c1cccs1)CCC2	?	i	4%	2%	?
Cc1ccc(C)c(S(=O)(=O)N2CCC(c3nc4c(nnn4Cc4ccc5c(c4)OCCO5)c(=O)[nH]3)CC2)c1	i	i	-22%	19%	24%
SMILES	KB-3-1 cytotox	KB-V1 MDR tox	ELG1 DNA repair	SW480 rerep	MCF10A rerep
CCC(C)NC(=O)c1cnn(-c2cccc(F)c2)c1-n1cccc1 (stereo not given)	i	?	.	.	.
CCN(CC)S(=O)(=O)c1cc([N+](=O)[O-])ccc1NNC(=O)Nc1ccc(Cl)c(Cl)c1	5.8µM*	?	-25%	27%	?
O=C(Cn1c(-c2ccccc2)c[n+]2ccsc12)c1ccccc1	?	i	?	2%	-5%
Cc1ccc(C(=O)CSc2nnc(-c3cccnc3)n2N)cc1	?	7.3µM*	-6%	?	?
Cc1cc2c(cc1C)CSC(c1ccccc1O)SC2	?	18µM*	1%	?	?
CC12CCC(=O)N1C(C(=O)Nc1cc(C(F)(F)F)ccc1N1CCCCC1)CS2 (stereo not given)	i	i	3%	14%	?
Cc1cc(C)c2cc(C#N)c(SCC(=O)Nc3cc(C)on3)nc2c1	i	i	8%	-4%	-1%
COc1cc2cc(c1Cl)N(C)C(=O)CC(OC(=O)C(C)N(C)C(C)=O)C1(C)OC1C(C)C1CC(O)(NC(=O)O1)C(OC)C=CC=C(C)C2 (stereo not given)	?	0.46µM*	.	?	?
COc1ccc(NCC(=O)Nc2ccc(C#N)cc2)cc1Cl	i	i	26µM*	7%	2%
Cc1[nH]c2ccccc2c1/C=N/NC(=O)c1cc(-c2ccccc2)n[nH]1	i	i	21µM*	-19%	0%
Cc1c2ccccc2cc(Cc2ccccc2)[n+]1C	15µM*	i	-12%	-5%	-21%
COc1cc(C(=O)O/N=C2/C=C(C)C(=O)C=C2C)cc(OC)c1OC	i	i	12%	-5%	5%
Cc1nc(N2CCC(C)CC2)c2oc3ccccc3c2n1	?	21µM*	21µM*	-14%[9.22 µM]	?
CCO[C@@H]1OC(C(=O)N2CCN(Cc3ccc4c(c3)OCO4)CC2)=C[C@H](c2ccc(C(F)(F)F)cc2)[C@H]1CCCO	?	26µM*	-17%	-13%	-1%
COc1ccccc1CCNC(=O)c1cc(C2CC2)nc2c1cnn2C(C)C	i	i	-9%	-23%	?
CC1(C2CC2)NC(=O)N(CC(=O)Nc2ccc(OC(F)F)cc2)C1=O (stereo not given)	?	i	.	.	.
CCOC(=O)c1sc(-c2ccc(Cl)cc2Cl)nc1O	i	i	-1%	21µM*	?
CCCCn1c(NCc2cc(Cl)ccc2O)nc2ccccc21	?	13µM*	.	.	.
CC1(C(=O)NCc2ccccc2)CN(S(C)(=O)=O)CC(=O)N1CCCN1CCOCC1 (stereo not given)	i	i	.	.	.
N#CCCN(C(=S)NC(=O)c1cccs1)c1ccccc1F	i	i	?	0%	1%
NS(=O)(=O)c1ccc(NC(=O)c2cnn3c2NC(=C2CC2)C=C3C(F)F)cc1	i	?	.	.	.
CC(C)(C)c1ccc(/C=C(\c2nc3ccccc3[nH]2)S(=O)(=O)c2ccccc2)cc1	?	?	.	8.2µM*	5.2µM*
O=C(Nc1ccccc1Cl)C1CCCN(c2ncnc3c2nc2n3CCCCC2)C1 (stereo not given)	i	7.3µM*	?	9%	?
c1cc2c(cc1Cc1cncc(Cc3ccc4c(c3)OCO4)c1)OCO2	i	i	.	.	.
O=c1c(Cl)c(Cl)cnn1-c1ccccc1	18µM*	i	18µM*	4.1µM*	3.7µM*

Screens: PubChem, National Center for Advancing Translational Sciences (NCATS)
